About 83,000 compounds went through this panel and 20% of them were active in at least one assay; those are over-represented in the sample as a whole.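 In brief: 96-well plates, 48 h treatment, single concentration, percent growth endpoint.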 A number with no mark means an inactive call. Activity calls are given as the source filed them. How the source made its calls: active means growth percent below 10; inactive means the rest.
These compounds were tested on DU-145 prostate (assay: NCI-60 one-dose screen, 48 h (100 = growth as untreated, 0 = no growth, -100 = all killed)). Settings: 10 µM unless noted.

**Q.** For CC[C@H](C)[C@H]1NC(=O)[C@@H](N[C@](C)(O)[C@@H](N)CC(C)C)[C@@H](C)OC(=O)[C@H](Cc2ccc(OC)cc2)N(C)C(=O)[C@@H]2CCCN2C(=O)[C@H](CC(C)C)NC(=O)[C@@H](C)C(=O)[C@H](C(C)C)OC(=O)C[C@@H]1O, which growth is on record?
**A.** Its growth is -17.5% (active).

**Q.** How did the growth turn out when CCNC(=O)C1CCCN1C(=O)C(CCCN=C(N)N)NC(=O)C(CC(C)C)NC(=O)C(CC(C)C)NC(=O)C(Cc1ccc(O)cc1)NC(=O)C(CO)NC(=O)C(Cc1c[nH]c2ccccc12)NC(=O)C(Cc1cnc[nH]1)NC(=O)C1CCC(=O)N1 (stereo not drawn) was run?
**A.** Its growth is 135%.

**Q.** How did the growth turn out when COC(=O)c1cc(-c2cccs2)c(C#N)c(N)c1C#N was run?
**A.** The growth was 109%.

**Q.** O=C1N=C(c2c(-c3[nH]c(=O)c4ccc(Br)cc4c3O)c(O)c3ccccc3c2O)C(=O)c2cc(Br)ccc21 was tested. Which growth did it give?
**A.** Its growth is -38.2% (active).

**Q.** Which growth does the source give for CC[C@]1(O)C[C@@H]2CN(Cc3c([nH]c4ccccc34)[C@@](C(=O)OC)(c3cc4c(cc3OC)N(C)[C@H]3[C@@](O)(C(=O)OC)[C@H](OC(C)=O)[C@]5(CC)[C@@H]6C[C@@H]6CN6CC[C@]43[C@@H]65)C2)C1 here?
**A.** Its growth is 7.39% (active).

**Q.** With CCOC(=O)[C@H](CSSc1ncnc2cc[nH]c12)NC(=O)[C@@H](C)c1ccc2cc(OC)ccc2c1 as the compound, how does the growth read?
**A.** Its growth is 33.4%.

**Q.** For Cc1nc(Nc2cccnc2)sc1C(=O)/C=C/c1ccc(F)cc1, which growth is on record?
**A.** Its growth is 9.5% (active).

**Q.** COc1ccc(C2=CC(c3ccc(Oc4ccnc5cc(Cl)ccc45)c(OC)c3)c3c(nc(OC)[nH]c3=O)N2)cc1 (stereo not drawn) was tested. Which growth did it give?
**A.** Its growth is 75.6%.

**Q.** Which growth does the source give for COc1ccccc1CNCCCN1C(=O)c2ccc3c4c(ccc(c24)C1=O)C(=O)N(CCCNCCCCNCCCCN)C3=O here?
**A.** Its growth is 9.88% (active).

**Q.** For Cc1cc(C)c(S(=O)(=O)N2CCN(c3cc4c(cc3F)c(=O)c(C(=O)O)cn4C3CC3)CC2)c(C)c1, which growth is on record?
**A.** Its growth is 71.4%.

**Q.** How did the growth turn out when COc1ccc(C(=O)/C=C/c2cc(C(=O)c3cc(OC)c(OC)c(OC)c3)ccc2OC)cc1 was run?
**A.** Its growth is 79.3%.

**Q.** Which growth does the source give for NC(=O)NC(=O)/C=C/C(=O)OCCCl here?
**A.** Its growth is 112%.

**Q.** Which growth does the source give for COc1cc2nc(N3CCC[C@@H](NC4=CC(=O)c5ccccc5C4=O)C3)nc(N)c2cc1OC here?
**A.** The growth was -53.8% (active).

**Q.** How did the growth turn out when O=S(=O)(c1ccccc1)n1ccc(-c2ccc3c(c2)CCO3)n1 was run?
**A.** The growth was 95%.

**Q.** How did the growth turn out when O=C(CNc1ccc(Cl)cc1)Nc1ccc(-c2nc3ccccc3s2)cc1 was run?
**A.** Its growth is 70.2%.

**Q.** Which growth does the source give for COc1ccc(/C=C2\CCCC3=C2NC(C)=NC3c2ccc(OC)c(OC)c2)cc1OC (stereo not drawn) here?
**A.** Its growth is 7.29% (active).

**Q.** For COc1cc(OC)c(C(=O)/C=C/c2ccc(C(F)(F)F)cc2)c(OC)c1, which growth is on record?
**A.** Its growth is 11.9%.

**Q.** How did the growth turn out when O=C(CCl)NCCNc1nccc(Nc2ccc(S(=O)(=O)Nc3ccccn3)cc2)n1 was run?
**A.** Its growth is 14.4%.

**Q.** Which growth does the source give for O=C(O)c1ccc(-n2c(=O)c3ccccc3c3ccccc3c2=O)cc1 here?
**A.** Its growth is 113%.

**Q.** Cc1nn(-c2ccc(Cl)cc2)c(=O)n1CCOc1ccccc1Cl was tested. Which growth did it give?
**A.** Its growth is 110%.

**Q.** Which growth does the source give for CC(C)(C)OC(=O)N[C@@H](Cc1ccccc1)C(=O)N(Cc1ccccc1)C1(C(=O)NCc2ccccc2)CCN(Cc2ccccc2)CC1 here?
**A.** Its growth is 75.6%.

**Q.** COc1ccc(C(=O)c2cc(OC)c(OC)c(OC)c2)cc1/C=C/C(=O)c1ccc(OC)c(OC)c1 was tested. Which growth did it give?
**A.** Its growth is -4.98% (active).

**Q.** With CCCCNC(=O)NS(=O)(=O)c1ccc(N2N=C(c3ccc(C)cc3C)CC2c2ccc(OC)cc2)cc1 (stereo not drawn) as the compound, how does the growth read?
**A.** Its growth is 92.4%.

Source: PubChem BioAssay (NCI)
